# Source: publication PMC5540273 (PLoS ONE, 2017)
# Values joined by “and” are separate entries in the source; they are usually repeats but may differ in a detail not shown here. Identical values can stand only once. Like-named read-outs stand apart in the source and are kept apart here.
# Key:
# CAMKK1 = conditions: concentration: 1 μM, replicates: in singlicate, n = 1
# CAMKK2 = conditions: concentration: 1 μM, replicates: in singlicate, n = 1
# CASK = conditions: concentration: 1 μM, replicates: in singlicate, n = 1
# CDC2L1 = system: T1, CDC2L1; conditions: concentration: 1 μM, replicates: in singlicate, n = 1
# T1 construct: gene CDK11B
# CDC2L2 = conditions: concentration: 1 μM, replicates: in singlicate, n = 1
# CDC2L5 = system: T2, CDC2L5; conditions: concentration: 1 μM, replicates: in singlicate, n = 1
# T2 construct: gene CDK13
# CDK11 = system: T3, CDK11; conditions: concentration: 1 μM, replicates: in singlicate, n = 1
# T3 construct: gene CDK19
# CDK2 = conditions: concentration: 1 μM, replicates: in singlicate; n = 1
# CDK3 = conditions: concentration: 1 μM, replicates: in singlicate; n = 1
# CDK4-cyclinD1 = conditions: concentration: 1 μM, replicates: in singlicate, n = 1
# CDK4-cyclinD3 = conditions: concentration: 1 μM, replicates: in singlicate, n = 1
# CDK4 = conditions: concentration: 1 μM, replicates: in singlicate, n = 1
# CDK5 = conditions: concentration: 1 μM, replicates: in singlicate; n = 1
# CDK7 = conditions: concentration: 1 μM, replicates: in singlicate, n = 1
# CDK8 = conditions: concentration: 1 μM, replicates: in singlicate, n = 1
# CDK9 = conditions: concentration: 1 μM, replicates: in singlicate, n = 1
# CDKL1 = conditions: concentration: 1 μM, replicates: in singlicate, n = 1
# CDKL2 = conditions: concentration: 1 μM, replicates: in singlicate, n = 1
# CDKL3 = conditions: concentration: 1 μM, replicates: in singlicate; n = 1
# CDKL5 = conditions: concentration: 1 μM, replicates: in singlicate; n = 1
# 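Also: KINOMEscan kinase panel screen.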
structure (smiles),measurement,setting,value
Cl.Nc1ncnc2occ(-c3ccc(NC(=O)Nc4cc(C(F)(F)F)ccc4F)cc3)c12 [SB-707548],%Inh,CAMKK1,9%
same,%Inh,CAMKK2,25%
same,%Inh,CASK,5%
same,%Inh,CDC2L1,25%
same,%Inh,CDC2L2,49%
same,%Inh,CDC2L5,97.4%
same,%Inh,CDK11,100%
same,%Inh,CDK2,80%
same,%Inh,CDK3,89%
same,%Inh,CDK4-cyclinD1,3%
same,%Inh,CDK4-cyclinD3,11%
same,%Inh,CDK4,2%
same,%Inh,CDK5,59%
same,%Inh,CDK7,97.8%
same,%Inh,CDK8,100%
same,%Inh,CDK9,78%
same,%Inh,CDKL1,7%
same,%Inh,CDKL2,74%
same,%Inh,CDKL3,95%
same,%Inh,CDKL5,0%
CN(C(=O)c1ccc(-c2cc(-c3c[nH]nc3-c3ccccn3)ccn2)cc1)C1CCOCC1 [GW810083],%Inh,CAMKK1,12%
same,%Inh,CAMKK2,25%
same,%Inh,CASK,0%
same,%Inh,CDC2L1,0%
same,%Inh,CDC2L2,0%
same,%Inh,CDC2L5,11%
same,%Inh,CDK11,52%
same,%Inh,CDK2,0%
same,%Inh,CDK3,0%
same,%Inh,CDK4-cyclinD1,31%
same,%Inh,CDK4-cyclinD3,0%
same,%Inh,CDK4,15%
same,%Inh,CDK5,0%
same,%Inh,CDK7,9%
same,%Inh,CDK8,45%
same,%Inh,CDK9,0%
same,%Inh,CDKL1,21%
same,%Inh,CDKL2,0%
same,%Inh,CDKL3,47%
same,%Inh,CDKL5,0%
NCCNS(=O)(=O)c1ccc(-c2ccnc3[nH]ccc23)cc1 [GSK977617],%Inh,CAMKK1; 1 µM,31% and 9%
same,%Inh,CAMKK2; 1 µM,37% and 16%
same,%Inh,CASK; 1 µM,19% and 21%
same,%Inh,CDC2L1; 1 µM,0% and 14%
same,%Inh,CDC2L2; 1 µM,13% and 15%
same,%Inh,CDC2L5,0%
same,%Inh,CDK11; 1 µM,9% and 0%
same,%Inh,CDK2,0%
same,%Inh,CDK3,0%
same,%Inh,CDK4-cyclinD1,0%
same,%Inh,CDK4-cyclinD3,0%
same,%Inh,CDK4; 1 µM,34% and 27%
same,%Inh,CDK5,0%
same,%Inh,CDK7; 1 µM,85% and 74%
same,%Inh,CDK8; 1 µM,20% and 19%
same,%Inh,CDK9; 1 µM,5% and 26%
same,%Inh,CDKL1; 1 µM,10% and 1%
same,%Inh,CDKL2; 1 µM,0% and 8%
same,%Inh,CDKL3,0%
same,%Inh,CDKL5,0%
CCc1nc(-c2cccc(C)c2)c(-c2ccnc(NCc3ccccc3)c2)s1,%Inh,CAMKK1,3%
same,%Inh,CAMKK2,12%
same,%Inh,CASK,16%
same,%Inh,CDC2L1,0%
same,%Inh,CDC2L2,5%
same,%Inh,CDC2L5,11%
same,%Inh,CDK11,0%
same,%Inh,CDK2,0%
same,%Inh,CDK3,9%
same,%Inh,CDK4-cyclinD1,0%
same,%Inh,CDK4-cyclinD3,0%
same,%Inh,CDK4,0%
same,%Inh,CDK5,0%
same,%Inh,CDK7,0%
same,%Inh,CDK8,0%
same,%Inh,CDK9,1%
same,%Inh,CDKL1,13%
same,%Inh,CDKL2,0%
same,%Inh,CDKL3,2%
same,%Inh,CDKL5,0%
N#Cc1ccc(-c2cc(-c3c[nH]nc3-c3ccccn3)ccn2)cc1 [GW693028],%Inh,CAMKK1,0%
same,%Inh,CAMKK2,2%
same,%Inh,CASK,9%
same,%Inh,CDC2L1,0%
same,%Inh,CDC2L2,0%
same,%Inh,CDC2L5,0%
same,%Inh,CDK11,12%
same,%Inh,CDK2,0%
same,%Inh,CDK3,6%
same,%Inh,CDK4-cyclinD1,0%
same,%Inh,CDK4-cyclinD3,2%
same,%Inh,CDK4,11%
same,%Inh,CDK5,0%
same,%Inh,CDK7,0%
same,%Inh,CDK8,23%
same,%Inh,CDK9,0%
same,%Inh,CDKL1,8%
same,%Inh,CDKL2,13%
same,%Inh,CDKL3,0%
same,%Inh,CDKL5,0%
O=C(NOCC1CC1)c1ccc(F)c(F)c1Nc1ccc(I)cc1Cl,%Inh,CAMKK1,0%
same,%Inh,CAMKK2,0%
same,%Inh,CASK,3%
same,%Inh,CDC2L1,0%
same,%Inh,CDC2L2,0%
same,%Inh,CDC2L5,0%
same,%Inh,CDK11,12%
same,%Inh,CDK2,0%
same,%Inh,CDK3,0%
same,%Inh,CDK4-cyclinD1,0%
same,%Inh,CDK4-cyclinD3,0%
same,%Inh,CDK4,0%
same,%Inh,CDK5,5%
same,%Inh,CDK7,0%
same,%Inh,CDK8,0%
same,%Inh,CDK9,0%
same,%Inh,CDKL1,0%
same,%Inh,CDKL2,0%
same,%Inh,CDKL3,20%
same,%Inh,CDKL5,0%
CN1c2ccc(CNc3ccc(F)cc3)cc2-c2c(cnn2C)S1(=O)=O,%Inh,CAMKK1,0%
same,%Inh,CAMKK2,0%
same,%Inh,CASK,22%
same,%Inh,CDC2L1,0%
same,%Inh,CDC2L2,0%
same,%Inh,CDC2L5,15%
same,%Inh,CDK11,0%
same,%Inh,CDK2,0%
same,%Inh,CDK3,0%
same,%Inh,CDK4-cyclinD1,13%
same,%Inh,CDK4-cyclinD3,0%
same,%Inh,CDK4,0%
same,%Inh,CDK5,0%
same,%Inh,CDK7,0%
same,%Inh,CDK8,0%
same,%Inh,CDK9,0%
same,%Inh,CDKL1,9%
same,%Inh,CDKL2,0%
same,%Inh,CDKL3,0%
same,%Inh,CDKL5,0%
Cl.Oc1cccc(Nc2ccnc3cc(-c4ccncc4)ccc23)c1 [GW494601],%Inh,CAMKK1,0%
same,%Inh,CAMKK2,29%
same,%Inh,CASK,10%
same,%Inh,CDC2L1,0%
same,%Inh,CDC2L2,10%
same,%Inh,CDC2L5,0%
same,%Inh,CDK11,4%
same,%Inh,CDK2,0%
same,%Inh,CDK3,0%
same,%Inh,CDK4-cyclinD1,0%
same,%Inh,CDK4-cyclinD3,0%
same,%Inh,CDK4,37%
same,%Inh,CDK5,0%
same,%Inh,CDK7,10%
same,%Inh,CDK8,36%
same,%Inh,CDK9,4%
same,%Inh,CDKL1,2%
same,%Inh,CDKL2,2%
same,%Inh,CDKL3,0%
same,%Inh,CDKL5,0%
O=C1Cc2cc(Nc3nc(NCc4cccc(S(=O)(=O)C(F)(F)F)c4)ncc3C(F)(F)F)ccc2N1,%Inh,CAMKK1,9%
same,%Inh,CAMKK2,3%
same,%Inh,CASK,0%
same,%Inh,CDC2L1,9%
same,%Inh,CDC2L2,0%
same,%Inh,CDC2L5,12%
same,%Inh,CDK11,8%
same,%Inh,CDK2,0%
same,%Inh,CDK3,0%
same,%Inh,CDK4-cyclinD1,5%
same,%Inh,CDK4-cyclinD3,0%
same,%Inh,CDK4,27%
same,%Inh,CDK5,14%
same,%Inh,CDK7,4%
same,%Inh,CDK8,3%
same,%Inh,CDK9,10%
same,%Inh,CDKL1,21%
same,%Inh,CDKL2,4%
same,%Inh,CDKL3,3%
same,%Inh,CDKL5,18%
CC(C)(CN)c1nc(-c2ccc(Cl)c(O)c2)c(-c2ccncc2)[nH]1.O=C(O)C(F)(F)F [SB-477794],%Inh,CAMKK1,0%
same,%Inh,CAMKK2; 1 µM,0% and 4%
same,%Inh,CASK; 1 µM,18% and 0%
same,%Inh,CDC2L1,0%
same,%Inh,CDC2L2; 1 µM,31% and 2%
same,%Inh,CDC2L5; 1 µM,0% and 30%
same,%Inh,CDK11,0%
same,%Inh,CDK2,0%
same,%Inh,CDK3,7%
same,%Inh,CDK4-cyclinD1; 1 µM,25% and 64%
same,%Inh,CDK4-cyclinD3; 1 µM,32% and 0%
same,%Inh,CDK4; 1 µM,39% and 51%
same,%Inh,CDK5,0%
same,%Inh,CDK7; 1 µM,0% and 14%
same,%Inh,CDK8; 1 µM,59% and 64%
same,%Inh,CDK9,0%
same,%Inh,CDKL1; 1 µM,3% and 10%
same,%Inh,CDKL2; 1 µM,14% and 0%
same,%Inh,CDKL3,0%
same,%Inh,CDKL5,0%
NCC(NC(=O)c1cc(-c2cn[nH]c2)c(-c2ccnc3[nH]ccc23)s1)c1ccccc1.O=C(O)C(F)(F)F.O=C(O)C(F)(F)F (stereo not shown) [GSK1325775],%Inh,CAMKK1,76%
same,%Inh,CAMKK2,67%
same,%Inh,CASK,23%
same,%Inh,CDC2L1,0%
same,%Inh,CDC2L2,11%
same,%Inh,CDC2L5,32%
same,%Inh,CDK11,34%
same,%Inh,CDK2,0%
same,%Inh,CDK3,0%
same,%Inh,CDK4-cyclinD1,48%
same,%Inh,CDK4-cyclinD3,41%
same,%Inh,CDK4,0%
same,%Inh,CDK5,0%
same,%Inh,CDK7,93.7%
same,%Inh,CDK8,33%
same,%Inh,CDK9,64%
same,%Inh,CDKL1,34%
same,%Inh,CDKL2,53%
same,%Inh,CDKL3,68%
same,%Inh,CDKL5,48%
